# PubChem BioAssay AID1379 (National Center for Advancing Translational Sciences (NCATS), 2008)
# Among all 200,000 compounds or so, about 560 (0.28%) were called active. A call without a number means that no potency is given here. Only a selection was taken, and actives are over-represented in it overall. Values without a mark were called inactive. Calls come from the whole dose curve; as a rule, active = well fitted inhibition curve with a large enough effect; inconclusive = small, poorly fitted or top-dose-only effect; inactive = flat fitted curve, though single readings scatter.
# Molecular target: Luciferin 4-monooxygenase (Photuris pensylvanica) (UniProt Q27757)
# Assay: Counterscreen for Luciferase (Kinase-Glo TM) Inhibition; note: nearly all actives have a fitted effect of over 60% in size
# Details: ATP luminescence, 8 min; series mostly up to 38.3 µM
# Description: NCGC Assay Overview: NIH Molecular Libraries Screening Centers Network [MLSCN] NIH Chemical Genomics Center [NCGC] MLSCN Grant: None Luciferase (Kinase-Glo, Promega Corporation) was assayed for its ability to generate light using ATP and luciferin as substrates. The ATP concentration in the assay (10 uM) was within the linear range of enzyme activity for the assay conditions used.
# NCGC Assay Protocol Summary: Four uL of substrate mix (final concentration, 50 mM imidazole pH 7.2, 50 mM KCl, 7 mM MgCl2, 10 uM ATP, 0.01% Tween 20, 0.05% BSA) was dispensed into white 1536 well plates. Twenty-three nL of compound was delivered by a pin tool and 2 uL of luciferase detection mix (Kinase-Glo, Promega)) was added. Following 8-minute incubation at ambient temperature, luminescence was measured by a ViewLux (Perkin Elmer) at 5 seconds exposure/plate.
# Potency is the fitted concentration of half-maximal effect.
SMILES,"activity change, negative = inhibition",Potency
O=C(O)C[C@@H]1NC(=O)[C@H](Cc2ccccc2)NC1=O,inactive,–
COc1ccc(C(=O)NC(=S)Nc2ccc(N3CCCC3)cc2)cc1OC,inactive,–
CCCCCCCC/C=C\CCCCCCCC(=O)OC[C@H](CO)OC(C)=O,inactive,–
COC(=O)N/N=C/c1ccc(/C=N/NC(=O)OC)cc1,inactive,–
O=C(C[n+]1ccccc1)N/N=C/c1ccc(O)cc1,inactive,–
COc1ccc(C2=Nc3cc(C)ccc3OC2)cc1,–,8.91 µM (active)
Cc1ccc(-c2cn3cc(C)ccc3n2)cc1,–,11.2 µM (active)
CCN1C(=O)N[C@@H](c2ccccc2)C(C(=O)OC)=C1C,-0.704% [at 7.66 µM],–
COc1ccc(C(=O)Nc2ccccc2C(=O)N/N=C/c2ccccc2OC)cc1,–,6.31 µM (active)
CC/C=C\C/C=C\C/C=C\C/C=C\C/C=C\C/C=C\CCC(=O)NCCc1ccc(O)c(O)c1,inactive,–
Cc1cn(C2OC[C@@H](O)[C@@H]2CO)c(=O)[nH]c1=O (stereo not given in full),inactive,–
COC(=O)C(C(=O)OC)[C@@H](NC=O)c1ccccc1,inactive,–
CC(C)(C)OC(=O)NCCCCC1=CC2=CC(=O)C(C)(OC(=O)c3cccs3)C(=O)C2=CO1 (stereo not given),inactive,–
CCCCC/C=C\C/C=C\C/C=C\CCCCCCC(N)=O,inactive,–
COc1ccc(-c2c(C)cc3oc(=O)cc(-c4ccccc4)c3c2C)cc1F,inactive,–
O=C(O)C1CCCN(CCC=C(c2ccccc2)c2ccccc2)C1 (stereo not given),inactive,–
COc1cccc(OC)c1C(=O)Nc1ccc(N2CCCCC2)cc1,inactive,–
Cc1cccc(N=C2NN=C(c3c[nH]c4ccccc34)CS2)c1,inactive,–
COC(=O)C(C(=O)OC)C1c2ccccc2C=C(C2CC2)N1C(=O)OC (stereo not given),inactive,–
COC(=O)CCCC1=CC2=CC(=O)C(C)(OC(=O)c3cccs3)C(=O)C2=CN1c1cccc(C#N)c1 (stereo not given),0.0108% [at 7.66 µM],–
CCCCC/C=C\C/C=C\CCCCCCCCCC(N)=O,inactive,–
CCc1cccc(OC2OC(CO)C(O)C(O)C2NC(C)=O)c1 (stereo not given),inactive,–
C=C(C)C(=O)c1ccc(F)cc1,inactive,–

SMILES,"activity change, negative = inhibition",Potency
O=c1oc2ccccc2cc1-c1csc(Nc2ccc(O)cc2)n1,inactive,–
CCCCC/C=C\C/C=C\CCCCCCCCCC(=O)NCC(=O)O,inactive,–
COC(=O)C1=C(C(=O)OC)[C@@H]2N(C)c3ccccc3[C@@]23C[C@@H](C(=O)OC)N(S(=O)(=O)c2cccs2)C3=N1,-6.85% [at 7.66 µM],–
CCCCC/C=C\C/C=C\C/C=C\CCCCC(=O)NCC(=O)O,inactive,–
CC(C)(Oc1ccc(C2CC2(Cl)Cl)cc1)C(=O)O (stereo not given),inactive,–
Cc1occc1C(=O)Nc1cccc(Cn2cccn2)c1,inactive,–
COC(=O)c1ccc(NCC(=O)c2ccccc2)cc1,–,10 µM (active)
C=C/C1=C/Cc2ccccc2[C@H](C[N+](=O)[O-])C(C(=O)OC)(C(=O)OC)C1,inactive,–
CCCCC/C=C\CC1OC1CCCCCCCC(=O)O (stereo not given),inactive,–
C=CCN1C=C2C(=O)C(C)(OC(=O)CCc3ccccc3)C(=O)C=C2C=C1c1ccc(C#N)cc1 (stereo not given),-4.17% [at 7.66 µM],–
COc1ccc(CCn2c(-c3ccco3)nc3nc4ccccc4nc32)cc1OC,inactive,–
COc1ccc(-c2c(C)cc3oc(=O)cc(-c4ccccc4)c3c2C)cc1C=O,4.99% [at 39.9 µM],–
Cc1ccc(S(=O)(=O)N2CCC(=O)N([C@H](COCc3ccccc3)Cc3ccccc3)CC2)cc1,5.82% [at 39.9 µM],–
CN1c2ccccc2-c2nc3ccccc3n2C1c1ccco1 (stereo not given),inactive,–
Cc1occc1C(=O)Nc1nnc(C2CCCCC2)s1,inactive,–
COc1ccc(C2CC(=O)Oc3ccc(C(C)(C)C)cc32)cc1 (stereo not given),inactive,–
COC(=O)C1(C(C)=O)CC2=CC[C@H]3C(=O)N(c4ccccc4)C(=O)[C@H]3[C@@H]2Cc2ccccc2[C@@H]1C[N+](=O)[O-] (stereo not given in full),inactive,–
CC/C=C\C/C=C\C/C=C\C/C=C\C/C=C\C/C=C\CCC(=O)NC(C)C(=O)O (stereo not given),inactive,–
COc1ccc(-c2nc3c(c4c2C[C@H](c2ccccc2)OC4)CN(C(=O)c2cccnc2)CC3)c(C)c1,-3.92% [at 7.66 µM],–
COc1ccc(C(=O)Nc2ccccc2C(=O)N/N=C/c2ccc(O)c(OC)c2)cc1,–,1 µM (active)
CCOC(=O)C1=C(C)c2ccccc2OC1C(=O)OCC (stereo not given),2.5% [at 39.9 µM],–
CCOC(=O)C1C/C(=C\C(C)=O)c2cccc(C(F)(F)F)c2O1 (stereo not given),6.29% [at 39.9 µM],–
